# Assay results from the supplement of paper PMC8728848.
# The full list was thinned out, with the strongest signals kept by preference.
# What was measured:
# Assay in all cases: glycan array binding signal (z-score within array); higher = stronger binding
# Settings in all cases: glycan notation: IUPAC condensed, linker removed
# [1] = molecular target: Fuc(a1-2)Gal(b1-3)GlcNAc(b1-2)Man(a1-3)[Fuc(a1-2)Gal(b1-3)GlcNAc(b1-2)Man(a1-6)]Man(b1-4)GlcNAc(b1-4)GlcNAc
# Procedure, shortened: (§1)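 The binding signal is a Z-score computed within each array. Data were drawn from 3228 arrays in the Consortium for Functional Glycomics database, restricted to those with a known protein sequence. Scores were averaged over arrays of the same protein sequence at different concentrations or buffers, and over linkers, and negative values can be taken as non-binding.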
# [2] = molecular target: Fuc(a1-2)Gal(b1-4)GlcNAc(b1-3)GalNAc
# Procedure, shortened: as §1
# [3] = molecular target: Fuc(a1-2)[GalNAc(a1-3)]Gal(b1-4)[Fuc(a1-3)]GlcNAc(b1-3)GalNAc
# Procedure, shortened: as §1
# [4] = molecular target: Fuc(a1-3)GlcNAc
# Procedure, shortened: as §1
# [5] = molecular target: Gal(a1-2)Gal
# Procedure, shortened: as §1
# [6] = molecular target: Gal(a1-3)Gal(b1-3)GlcNAc(b1-2)Man(a1-3)[Gal(a1-3)Gal(b1-3)GlcNAc(b1-2)Man(a1-6)]Man(b1-4)GlcNAc(b1-4)GlcNAc
# Procedure, shortened: as §1
# [7] = molecular target: Gal(a1-3)Gal(b1-3)[Fuc(a1-4)]GlcNAc(b1-2)Man(a1-3)[Gal(a1-3)Gal(b1-3)[Fuc(a1-4)]GlcNAc(b1-2)Man(a1-6)]Man(b1-4)GlcNAc(b1-4)GlcNAc
# Procedure, shortened: as §1
# [8] = molecular target: Gal(a1-3)Gal(b1-4)GlcNAc(b1-3)GalNAc
# Procedure, shortened: as §1
# [9] = molecular target: Gal(a1-3)Gal(b1-4)[Fuc(a1-3)]GlcNAc
# Procedure, shortened: as §1
# [10] = molecular target: Gal(b1-3)Gal
# Procedure, shortened: as §1
# [11] = molecular target: Gal(b1-3)Gal(b1-4)GlcNAc
# Procedure, shortened: as §1
# [12] = molecular target: Gal(b1-3)GalNAc
# Procedure, shortened: as §1
# [13] = molecular target: Gal(b1-3)GalNAc(a1-3)[Fuc(a1-2)]Gal(b1-4)Glc
# Procedure, shortened: as §1
# [14] = molecular target: Gal(b1-3)GalNAc(a1-3)[Fuc(a1-2)]Gal(b1-4)GlcNAc
# Procedure, shortened: as §1
# [15] = molecular target: Gal(b1-3)GalNAc(b1-3)Gal
# Procedure, shortened: as §1
# [16] = molecular target: Gal(b1-3)GalNAc(b1-4)Gal(b1-4)Glc
# Procedure, shortened: as §1
# [17] = molecular target: Gal(b1-3)GlcNAc(b1-2)[Gal(b1-3)GlcNAc(b1-6)]Man(a1-6)[Gal(b1-3)GlcNAc(b1-2)Man(a1-3)]Man(b1-4)GlcNAc(b1-4)GlcNAc
# Procedure, shortened: as §1
# [18] = molecular target: Gal(b1-3)GlcNAc(b1-3)Gal(b1-4)GlcNAc(b1-2)Man(a1-3)[Gal(b1-3)GlcNAc(b1-3)Gal(b1-4)GlcNAc(b1-2)Man(a1-6)]Man(b1-4)GlcNAc(b1-4)GlcNAc
# Procedure, shortened: as §1
# [19] = molecular target: Gal(b1-3)GlcNAc(b1-3)Gal(b1-4)GlcNAc(b1-6)[Gal(b1-3)GlcNAc(b1-3)]Gal(b1-4)Glc
# Procedure, shortened: as §1
# [20] = molecular target: Gal(b1-3)GlcNAc(b1-6)Gal(b1-4)GlcNAc
# Procedure, shortened: as §1
# [21] = molecular target: Gal(b1-3)[Fuc(a1-4)]GlcNAc(b1-3)Gal(b1-3)[Fuc(a1-4)]GlcNAc
# Procedure, shortened: as §1
# [22] = molecular target: Gal(b1-3)[Neu5Ac(a2-6)]GalNAc
# Procedure, shortened: as §1
# [23] = molecular target: Gal(b1-4)Glc
# Procedure, shortened: as §1
# [24] = molecular target: Gal(b1-4)GlcNAc
# Procedure, shortened: as §1
# [25] = molecular target: Gal(b1-4)GlcNAc(b1-3)Gal(b1-4)GlcNAc(b1-2)Man(a1-3)[Gal(b1-4)GlcNAc(b1-3)Gal(b1-4)GlcNAc(b1-2)Man(a1-6)]Man(b1-4)GlcNAc(b1-4)GlcNAc
# Procedure, shortened: as §1
# [26] = molecular target: Gal(b1-4)GlcNAc(b1-3)Gal(b1-4)GlcNAc(b1-2)Man(a1-3)[Gal(b1-4)GlcNAc(b1-3)Gal(b1-4)GlcNAc(b1-2)Man(a1-6)]Man(b1-4)GlcNAc(b1-4)[Fuc(a1-6)]GlcNAc
# Procedure, shortened: as §1
# [27] = molecular target: Gal(b1-4)GlcNAc(b1-3)Gal(b1-4)GlcNAc(b1-3)Gal(b1-4)GlcNAc(b1-3)Gal(b1-4)GlcNAc(b1-2)Man(a1-3)[Gal(b1-4)GlcNAc(b1-3)Gal(b1-4)GlcNAc(b1-3)Gal(b1-4)GlcNAc(b1-3)Gal(b1-4)GlcNAc(b1-2)Man(a1-6)]Man(b1-4)GlcNAc(b1-4)GlcNAc
# Procedure, shortened: as §1
# [28] = molecular target: Gal(b1-4)GlcNAc(b1-3)Gal(b1-4)GlcNAc(b1-3)Gal(b1-4)GlcNAc(b1-3)Gal(b1-4)GlcNAc(b1-3)Gal(b1-4)GlcNAc(b1-2)Man(a1-3)[Gal(b1-4)GlcNAc(b1-3)Gal(b1-4)GlcNAc(b1-3)Gal(b1-4)GlcNAc(b1-3)Gal(b1-4)GlcNAc(b1-3)Gal(b1-4)GlcNAc(b1-2)Man(a1-6)]Man(b1-4)GlcNAc(b1-4)[Fuc(a1-6)]GlcNAc
# Procedure, shortened: as §1
# [29] = molecular target: Gal(b1-4)GlcNAc(b1-6)[Gal(b1-3)]GalNAc
# Procedure, shortened: as §1
# [30] = molecular target: Gal3S(b1-3)[Fuc(a1-4)]GlcNAc
# Procedure, shortened: as §1
binder,measurement,setting,value
"CFEM-PPm (Pichia pastoris), F2QPV1 (protein) AVATPPACLLACAAEVVKESSDCDALNNIQCICENEGSAIHACLESTCPDGLSSTALQSFEDVCE",glycan array binding signal (z-score),[1],-0.289
same,glycan array binding signal (z-score),[2],1.77
same,glycan array binding signal (z-score),[3],3.4
same,glycan array binding signal (z-score),[4],-0.301
same,glycan array binding signal (z-score),[5],-0.447
same,glycan array binding signal (z-score),[6],0.425
same,glycan array binding signal (z-score),[7],-0.006
same,glycan array binding signal (z-score),[8],-0.284
same,glycan array binding signal (z-score),[9],-0.203
same,glycan array binding signal (z-score),[10],5.41
same,glycan array binding signal (z-score),[11],6.22
same,glycan array binding signal (z-score),[12],3.57
same,glycan array binding signal (z-score),[13],0.271
same,glycan array binding signal (z-score),[14],0.224
same,glycan array binding signal (z-score),[15],5.7
same,glycan array binding signal (z-score),[16],14.7
same,glycan array binding signal (z-score),[17],-0.203
same,glycan array binding signal (z-score),[18],-0.305
same,glycan array binding signal (z-score),[19],-0.017
same,glycan array binding signal (z-score),[20],-0.102
same,glycan array binding signal (z-score),[21],-0.034
same,glycan array binding signal (z-score),[22],7.18
same,glycan array binding signal (z-score),[23],-0.356
same,glycan array binding signal (z-score),[24],-0.105
same,glycan array binding signal (z-score),[25],1.53
same,glycan array binding signal (z-score),[26],-0.026
same,glycan array binding signal (z-score),[27],-0.09
same,glycan array binding signal (z-score),[28],-0.233
same,glycan array binding signal (z-score),[29],1.67
same,glycan array binding signal (z-score),[30],-0.262
